# From the supplement of paper PMC10981050
# “And” between values parts separate entries of the source, which are not always exact repeats. Identical values can stand only once. Counter-ions that a name gives are not always drawn.
# How the values were obtained:
# Test in all cases: cell viability relative to vehicle control; higher = less cytotoxic
# Settings in all cases: 10 µM
# K562 = system: K562
# How it was run: (§1)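 Each screen used CRISPR-edited mutant and wild-type clones from four leukaemia lines. Compounds were acoustically dispensed at a single 10 µM dose, and CellTiter-Glo luminescence was read after 48 h with the supernatant first removed. Viability was analysed in Genedata Screener and given as percent of the on-plate vehicle control.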
# MARIMO = system: MARIMO
# How it was run: as §1
# MOLM14 = system: MOLM14
# How it was run: as §1
# OCI-AML2 = system: OCI-AML2
# How it was run: as §1
Compound,cell viability (K562; SRSF2 genotype: SRSF2 P95H/wt),cell viability (K562; SRSF2 genotype: SRSF2 wt/wt),cell viability (MARIMO; SRSF2 genotype: SRSF2 P95H/wt),cell viability (MARIMO; SRSF2 genotype: SRSF2 wt/wt),cell viability (MOLM14; SRSF2 genotype: SRSF2 P95H/wt),cell viability (MOLM14; SRSF2 genotype: SRSF2 wt/wt),cell viability (OCI-AML2; SRSF2 genotype: P95H/wt),cell viability (OCI-AML2; SRSF2 genotype: wt/wt)
Cc1ccc(C(=O)Nc2cccc(C(F)(F)F)c2)cc1Nc1nc(-c2cccnc2)nc2c1cnn2C,65.9% and 77.9%,64.2%,46.1%,60.5%,91%,110%,87%,82.7%
COC(=O)CNC(=O)C(=O)OC,93% and 96.6%,96.3%,89.1%,90.8%,92.6%,94.5%,56.9%,64.9%
Cc1ccc(C(=O)Nc2ccc(Oc3cc4cnn(C)c4cc3-c3cn[nH]c3)c(F)c2)c(=O)n1-c1ccc(F)cc1,82.9% and 87.4%,87.2%,88.5%,103%,8.56%,12.4%,27.6%,31.6%
COc1ccc2cc3[n+](cc2c1OC)CCc1cc2c(cc1-3)OCO2 [Berberine Sulfate],62.4% and 69.2%,72.4%,66.7%,59.5%,71%,75.3%,49.8%,46.2%
CCn1c(=O)c(-c2ccc(Cl)cc2Cl)cc2cnc(Nc3ccc(N4CCNCC4)c(F)c3)nc21,1.46% and 1.57%,3.22%,4.24%,2.21%,0.53%,0.81%,0.95%,1.2%
CCOc1nc2cccc(C(=O)O)c2n1Cc1ccc(-c2ccccc2-c2noc(=O)[nH]2)cc1 [Azilsartan (TAK-536)],106% and 104%,97.9%,93.5%,103%,99.2%,103%,101%,101%
"C[C@H](Nc1ncnc2nc[nH]c12)c1cc2cccc(Cl)c2c(=O)n1-c1ccccc1 [Duvelisib (IPI-145, INK1197)]",93.1% and 95.6%,94.3%,67.6%,62.3%,50.2%,51.6%,28.7%,38%
"O=C(Nc1ccc2c(O)cc(S(=O)(=O)O)cc2c1)Nc1ccc2c(O)cc(S(=O)(=O)O)cc2c1 [AMI-1, free acid]",105% and 92.6%,109%,100%,110%,103%,108%,109%,112%
C=C1/C(=C\C=C2/CCC[C@]3(C)[C@@H]([C@H](C)/C=C/[C@H](C)C(C)C)CC[C@@H]23)C[C@@H](O)C[C@@H]1O [Doxercalciferol (Hectorol)],81.4% and 88.8%,86.5%,69.6%,46.8%,68.5%,70.8%,55.3%,73%
CCOC(=O)c1csc(Nc2ccc(Cl)cc2)n1,97.1% and 103%,92.5%,81%,92.8%,111%,111%,75.6%,71.8%
O=C(c1cn(Cc2cncn2Cc2ccc(Br)cc2)cc1-c1cccc2ccccc12)N1CCOCC1,48.4% and 62.4%,47.2%,34.1%,36.4%,35.1%,39.1%,25.7%,32.2%
O=C(O)CC(C(=O)O)n1c(O)c(C2=c3cc(Br)ccc3=NC2=O)sc1=S (stereo unspecified),96.1% and 99.4%,99.6%,97.7%,100%,81.8%,89.4%,113%,103%
COc1ccc(-c2nc3cc(C4=NNC(=O)CC4C)ccc3[nH]2)cc1 (stereo unspecified) [Pimobendan (Vetmedin)],59.4% and 65.2%,68.4%,65.5%,57.5%,68%,83.6%,89.3%,84.4%
COc1cc(OC)cc(N(CCNC(C)C)c2ccc3ncc(-c4cnn(C)c4)nc3c2)c1,5.81% and 13.7%,12.4%,50.6%,54.4%,34.8%,34.9%,24.7%,31.9%
CCCc1cc(=O)[nH]c(=S)[nH]1 [Propylthiouracil],107% and 91.6%,94%,93.1%,96.5%,100%,96.8%,106%,110%
CC(C)C[C@@H](C=O)NC(=O)[C@H](CC(C)C)NC(=O)[C@H](CC(C)C)NC(=O)OCc1ccccc1,1.82% and 1.99%,1.37%,0.54%,1.13%,0.49%,0.53%,0.36%,0.41%
O=C(Nc1ccc([N+](=O)[O-])cc1O)Nc1ccccc1Br,16.9% and 34.5%,33.9%,7.34%,8.23%,13.5%,3.38%,8.53%,10.4%
CC1(C)CCCC2(C)C1CCC1(C)OC(=O)CC12 (stereo unspecified) [Sclareolide (Norambreinolide)],109% and 97.8%,99.8%,95.2%,98.7%,101%,106%,102%,89.7%
O=C(O)c1ccc(NC(=O)[C@H](Cc2ccc(O)cc2)NC(=O)c2ccccc2)cc1 [bentiromide],103% and 106%,106%,112%,111%,95.6%,104%,110%,96.2%
O=C(O)c1ccc(O)c(O)c1 [Protocatechuic acid],101% and 97.7%,93.3%,93.1%,96.1%,96.8%,103%,98.4%,104%
CN1C(=O)c2sccc2N(C)c2nc(Nc3ccc(S(N)(=O)=O)cc3)ncc21,14% and 30.1%,63.4%,22.4%,25.9%,5.5%,3.55%,8.63%,10.6%

Compound,cell viability (K562; SRSF2 genotype: SRSF2 P95H/wt),cell viability (K562; SRSF2 genotype: SRSF2 wt/wt),cell viability (MARIMO; SRSF2 genotype: SRSF2 P95H/wt),cell viability (MARIMO; SRSF2 genotype: SRSF2 wt/wt),cell viability (MOLM14; SRSF2 genotype: SRSF2 P95H/wt),cell viability (MOLM14; SRSF2 genotype: SRSF2 wt/wt),cell viability (OCI-AML2; SRSF2 genotype: P95H/wt),cell viability (OCI-AML2; SRSF2 genotype: wt/wt)
O=c1cc(N2CCOCC2)oc2c(-c3cccc4c3sc3ccccc34)cccc12,89.7% and 97.5%,88.3%,93%,87.3%,60.5%,51.9%,52.5%,66.4%
C[C@H]1[C@H](C)CC[C@]2(C(=O)O)CC[C@]3(C)C(=CC[C@@H]4[C@@]5(C)C[C@@H](O)[C@H](O)C(C)(C)[C@@H]5CC[C@]43C)[C@H]12 [Corosolic acid],94.6% and 95.3%,93.5%,94.7%,107%,97.3%,96.1%,103%,99.7%
COc1cc2c(c(OC)c1OC)-c1c(cc3c(c1OC)OCO3)CC(C)C(C)C2 (stereo unspecified) [Schisandrin B],76.4% and 76%,74.8%,71.8%,86%,73%,76.2%,90.8%,84.9%
COc1ccc(C(=O)CC(=O)c2ccc(C(C)(C)C)cc2)cc1 [Avobenzone (Parsol 1789)],87.3% and 92.5%,91.8%,77.2%,92.6%,87.6%,98.9%,61.2%,76.8%
Cc1ccc(-c2n[nH]c3c2C(c2cccc(O)c2)N(c2ccc(C(=O)O)cc2)C3=O)cc1 (stereo unspecified),104% and 100%,105%,101%,106%,100%,107%,104%,106%
Cc1ccc(=O)n(-c2ccccc2)c1 [Pirfenidone],104% and 107%,103%,103%,103%,97.1%,98.8%,109%,106%
COc1ccc(-n2nc(C(N)=O)c3c2C(=O)N(c2ccc(N4CCCCC4=O)cc2)CC3)cc1 [Apixaban],99.3% and 102%,103%,97.9%,112%,107%,105%,98%,96.7%
C=C1/C(=C\C=C2/CCC[C@]3(C)[C@@H]([C@H](C)CCCC(C)C)CC[C@@H]23)C[C@@H](O)C[C@@H]1O [Alfacalcidol],90.3% and 95.4%,99.1%,82.5%,82.5%,84.9%,94.2%,98.7%,110%
CN1CCN(S(=O)(=O)c2ccc(-c3cnc(N)c(C(=O)Nc4cccnc4)n3)cc2)CC1,72.1% and 61.7%,73.6%,76.7%,114%,40.6%,42.1%,30%,63.3%
Cc1cc([N+](=O)[O-])ccc1NS(=O)(=O)c1cc(Cl)ccc1Cl,79.9% and 88%,86.3%,96.4%,92.9%,92.3%,90.9%,93.1%,97.1%
O=C(O)/C=C/c1ccc(Cn2ccnc2)cc1 [Ozagrel],102% and 100%,94.6%,101%,106%,102%,100%,98.1%,99.6%
CC(C)NC[C@@H](C(=O)N1CCN(c2ncnc3c2[C@H](C)C[C@H]3O)CC1)c1ccc(Cl)cc1 [Ipatasertib (GDC-0068)],90.8% and 87.6%,86.3%,80.8%,80%,51.1%,56.6%,72.1%,81.2%
CN(C(=O)CNC(=O)/C=C/c1cccc(Cl)c1)C1CCS(=O)(=O)CC1,35.4% and 33%,28.4%,103%,104%,105%,86%,101%,104%
O=C(O)CCn1c(O)c(C2=c3cc(Cl)ccc3=NC2=O)sc1=S,87.5% and 92.5%,88.2%,84.1%,88.7%,71.7%,83.2%,107%,116%
CC(=O)Oc1c(C)c(C)c2c(c1C)CCC(C)(CCC[C@H](C)CCC[C@H](C)CCCC(C)C)O2 (stereo partly specified) [Vitamin E Acetate],105% and 103%,106%,102%,103%,103%,106%,105%,94.2%
CC=C(C)C(=O)O [S3803 Angelic acid.cdx],106% and 99.5%,103%,106%,108%,104%,100%,103%,108%
[I-].[K+] [Potassium iodide],100% and 96%,100%,107%,105%,106%,100%,102%,112%
COC(=O)C1=CO[C@@H](O)[C@@H]2C(CO)=CC[C@H]12 [Genipin],94.8% and 97.4%,95.1%,71.1%,85.7%,78%,90.4%,26.4%,41.1%
O=C(Nc1ccc(O)cc1)c1ccccc1O [Osalmid],98.1% and 108%,98.3%,93%,95.8%,107%,109%,99%,87.3%
COc1cc2ncc(-c3ccccc3)nc2cc1OC [Tyrphostin AG 1296 (AG 1296)],90.3% and 94.9%,93%,81.5%,82.2%,48.2%,56%,69.5%,65.6%
Cn1cc(-c2ccc3nnc(Sc4ccc5ncccc5c4)n3n2)cn1,92% and 94.2%,96.6%,90%,101%,98%,99%,98%,94.3%
